HCV inhibitor = blocks hepatitis C virus; Huh7.5.1 HCVcc-Cre infection, luciferase reporter, 44 h; Potency, µM (titrated, usually from 41.8 µM), without a hit: at the highest dose activity change, negative = inhibition, hits mostly inhibitors; 3.4% of 340,000 active; active means well fitted inhibition curve with a large enough effect; inconclusive means small, poorly fitted or top-dose-only effect, or another doubt; inactive means no such curve, though single readings can be large or run the other way; further: potency means the concentration at half of the fitted maximal effect
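After 44 h co-culture of compound, cells and HCVcc-Cre (~0.5 moi), substrate is added for 15 min at room temperature and luciferase measured over 15 sec. Cells were seeded at 1,000/well and pre-cultured 4 h.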
MARV entry inh = Marburg virus entry inhibition. 1.8% of 300,000 active. AID 540276. Potency, µM (titrated, usually from 37.8 µM), for the others: at the top dose activity change, negative = inhibition, actives largely listed as inhibitors. Marburg virus pseudotyped entry inhibition, cell reporter; calls by dose curve; tested in HEK293 cells; further: potency means the concentration at half of the fitted maximal effect
HCMV antiviral = human cytomegalovirus inhibition | 4.5% of 410,000 active | activity change, negative = inhibition, % at 57.5 µM | HFF cells, HCMV-luciferase reporter, 72 h; active compounds read low; in the data active means activity change below about -60%; inconclusive means no clear call, values can overlap the other calls; inactive means above about -39%
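Human foreskin fibroblasts infected with luciferase-reporter HCMV at MOI 1 PFU/cell, compounds at two doses. Luciferase measured 72 h post infection; normalized to buffer-only basal and Salinomycin (10uM) controls.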
VACV Venus inh = inhibitors of vaccinia virus (Venus reporter); Vaccinia virus Venus reporter expression, fluorescence; Potency, µM (top dose mostly 36.5 µM), for the others: at the top dose activity change, negative = inhibition, usual class: inhibitors; 0.46% of 330,000 active; AID 720580; calls by dose curve; tested in A549 cells; further: potency means the concentration at half of the fitted maximal effect; nearly all actives have a fitted effect of over 30% in size
Vaccinia mCherry = inhibitors of vaccinia virus infection (mCherry reporter signal). 0.63% of 310,000 active. Vaccinia virus mCherry reporter infection, fluorescence. Potency, µM (titrated, usually from 36.5 µM), inactives show at the top dose activity change, negative = inhibition, hits mostly inhibitors; calls by dose curve; tested in A549 cells; further: potency means the concentration at half of the fitted maximal effect; nearly all actives have a fitted effect of over 35% in size
Lassa entry inh = blocks Lassa virus binding to or entry into cells. Lassa virus pseudotype entry inhibition, cell reporter. Potency, µM (doses to about 37.9 µM), for the others: at the top dose activity change, negative = inhibition, most hits filed as inhibitors. 1.2% of 300,000 active. AID 540256; calls by dose curve; tested in HEK293 cells; further: potency means the concentration at half of the fitted maximal effect; nearly all actives have a fitted effect of over 50% in size
* marks the source's active call; other numbers are inactive results; i = inactive; ? = inconclusive; . = no result shown; + = active, no number; [ ] = remark or other dose. This is a sample that favours compounds with a hit; in the whole collection about 7.8% have one here. On the % scale 0 is the no-effect control and ±100 the full control effect.

SMILES | HCV inhibitor | MARV entry inh | HCMV antiviral | VACV Venus inh | Vaccinia mCherry | Lassa entry inh
CCC(=O)Nc1ccc(S(=O)(=O)N2CCOCC2)cc1 | 18.4% | 23.2% | 29.5 | -9.6% | i | 6.4%
COc1cccc(Cn2cccc(NC(=O)Nc3cccc(C#N)c3)c2=O)c1 | ? | . | -61.9* | -12.3% | -21.6% | .
CC(=O)Nc1ccc(C(=O)Nc2ccc3c(c2)N(C2CCCC2)C(=O)c2ccccc2S3)cc1 | . | . | -83.2* | -13.0% | -19.4% | 6.31µM*
CCOC(=O)c1c(NC(=O)CN2C(=O)NC(C)(c3ccc(Cl)cc3)C2=O)sc(C(=O)NC)c1C (stereo not drawn) | 14.1µM* | ? | 1.5 | ? | -1.6% | ?
Cc1c(C(=O)Nc2ccc(Cc3ccncc3)cc2)cccc1[N+](=O)[O-] | -13.6% | ? | -78.8* | -20.7% | -11.0% | 1.1%
CCNc1nc(NCC)nc(-n2nc(C)cc2C)n1 | ? | 8.1% | ? | -11.5% | -26.8% | -4.1%
COCCn1c(C)cc(C(=O)COC(=O)c2cccnc2SC)c1C | 8.1% | ? | 53.1 | -13.2% | -1.3% | ?
CCc1cccc(CC)c1NC(=O)COC(=O)CC1c2ccccc2CCN1S(=O)(=O)c1ccccc1 (stereo not drawn) | 7.08µM* | ? | -36.7 | ? | -23.3% | -2.7%
Cc1ccccc1C(=O)N1CCN(c2ccc(NC(=S)NC(=O)c3cccs3)cc2)CC1 | ? | . | -13.0 | . | . | .
CCN(CC)CCn1c2ccccc2c2cnc(N=CN(C)C)c(C#N)c21 | ? | ? | -94.2* | ? | . | ?
COc1cccc(-c2cc3c(Nc4cccc(F)c4)nccc3[nH]2)c1 | . | . | 22.6 | . | . | .
CCOc1ccc(CCNC(=O)CCCc2nnc3n(CC(C)C)c(=O)c4sccc4n23)cc1 | . | . | ? | -10.1% | -12.3% | 4.3%[46.1 µM]
N#Cc1ccc(NC(=O)Nc2ccc(Cl)cc2)cc1 | ? | ? | -100.6* | 11.2µM* | ? | ?
COc1ccc(Cl)cc1Cn1c(C)c(C(=O)NCc2ccc3c(c2)OCCO3)sc1=O | . | . | -71.9* | 8.3% | 7.1% | .
COc1ccc(-c2cc(C3CCN(c4ccc(C(C)=O)cc4[N+](=O)[O-])CC3)[nH]n2)cc1 | 11.2µM* | ? | -98.3* | . | . | ?
Cc1ccc2oc(-c3cccc(NC(=O)COc4ccc(Cl)cc4)c3C)nc2c1 | . | . | . | -11.7% | i | .
Cc1ccc2c(c1)cc(CN(Cc1cccs1)C(=O)c1ccco1)c1nnnn12 | ? | ? | -27.6 | . | . | 16.4µM*
C=CCc1ccc(OCCCCNC2CCCC2)c(OC)c1 | 10µM* | ? | ? | -19.8% | i | ?
CC[N+](CC)(CC)CCOc1ccc(/C=C/c2ccccc2)cc1 | ? | . | -99.1* | -28.3% | -14.7% | .
COc1ccc(-c2nc3cc(NC(=O)Cc4ccc(OC)c(OC)c4)ccc3o2)cc1 | 7.08µM* | ? | -75.6* | . | . | -20.3%
Cc1ccc2nsnc2c1S(=O)(=O)N(Cc1ccco1)Cc1cc2cccc(C)c2[nH]c1=O | ? | -22.2% | 8.6 | . | . | ?
N#CC1C=Cc2c(ccc3ccccc23)N1C(=O)c1ccccc1 (stereo not drawn) | -49.5% | ? | -82.9* | ? | ? | ?
O=C(CSc1c2c(nc3cc(Cl)ccc13)CCCC2)N1CCN(c2ccccc2F)CC1 | . | -2.4%[46.1 µM] | -31.4 | -20.2% | -13.1% | 2.7%[46.1 µM]
CCc1cccc2c(C(O)c3c[nH]c4ccccc34)c[nH]c12 (stereo not drawn) | . | . | . | 57.6% | -6.1% | .
CCC(=O)N1c2ccccc2CC1C(=O)NCCc1ccc(Cl)cc1 (stereo not drawn) | . | . | 10.6 | -4.1% | -13.9% | 12.2%[46.1 µM]
O=C(NCc1ccccc1)C1C(c2ccc3c(c2)OCO3)=Nc2ccccc2N1C(=O)c1ccccc1 (stereo not drawn) | . | . | -21.1 | -25.9% | ? | .
O=S(=O)(c1ccc(-c2cnc(C3CC3)o2)cc1)N1CCN(c2ccc(F)cc2)CC1 | . | . | -77.2* | -20.1% | ? | 7.94µM*
CC(C)N1CCc2c(sc(NC(=O)c3ccc(S(=O)(=O)N4CCc5ccccc54)cc3)c2C(N)=O)C1 | 11.2µM* | . | . | -22.5% | -19.7% | .
Cc1ccc(O)c(/C=N/NC(=O)c2[nH]ncc2Br)c1 | ? | ? | 47.2 | -13.6% | -12.6% | ?
